From PubChem BioAssay AID1246 (Columbia University Molecular Screening Center, 2008)
Among all 120,000 compounds or so, about 840 (0.7%) were called active.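 How the source made its calls: active means inhibition above the batch mean plus 3 SD, and confirmed as a hit on visual image review (cut at about 43% in these data); inconclusive means passes the inhibition cutoff but fails visual image review; inactive means the rest.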 This excerpt belongs to a sample that is enriched for actives.

test: E-selectin induction blockers in HUVEC – imaging, immunofluorescence, high content, primary screen (AID 1246); details: HUVEC TNFa-induced E-selectin immunofluorescence, at 2 µM, hits give high values;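 further: 0% = TNF-stimulated DMSO wells and 100% = unstimulated control wells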

inhibition, active:
Cc1ccc(SCC(=O)NC(=O)NCc2ccco2)c(C)c1 76%, CCN(CC)CCNS(=O)(=O)c1ccc(/C=C/C(=O)O)cc1 85.3%, CN(C)S(=O)(=O)c1cc(NC(=O)CN2C(=O)NC3(CCCc4ccccc43)C2=O)ccc1Cl (configuration not stated) 67.1%, O=C1CCCc2c1[nH]c1ccc(Br)cc21 71.4%

inhibition, inactive:
O=[n+]1c2c(n([O-])c3cc(Br)ccc31)CCC2 8.3%, COc1ccc(OCC(=O)Nc2ccc(N3CCC(C)CC3)cc2)cc1 -61.5%, COc1ccc(CCNC(=O)CC2SC(=Nc3cc(C)cc(C)c3)NC2=O)cc1OC (configuration not stated) -40.4%, O=C(O)/C=C/c1ccc(OCCCF)cc1 -53.3%, Cc1cc(C)n2nc(SCC(N)=O)nc2n1 -29.9%, CC(=O)N1CCN(S(=O)(=O)c2c(F)cc(F)c(Cl)c2F)CC1 -26.7%, CCn1c(COc2ccccc2)nnc1SCC(=O)NCc1ccco1 -14.4%, Cn1c(SCC(=O)Nc2cccc(NC(=O)c3cccs3)c2)nnc1-c1ccncc1 26.7%, N/C(Cc1ccc([N+](=O)[O-])cc1)=N\OC(=O)C1CCCCC1 -1.96%, COCCN(C(=O)CCC(=O)Nc1nccs1)C(C(=O)NC(C)(C)C)c1ccc(Cl)cc1 (configuration not stated) 19.2%, O=C(O)c1ccc(NC(=O)c2cccs2)cc1 -5.04%, Cc1ccc(-n2c(C)cc(C(=O)CN3C(=O)C(=O)N(C4CCCC4)C3=O)c2C)cc1 -16.5%, CCCCOc1ccc(N(CC(=O)NCC2CCCO2)C(=O)CCC(=O)Nc2cc(C)ccn2)cc1 (configuration not stated) 13.7%, COc1ccc(-n2nnnc2SCC(=O)NCc2cccs2)cc1 12.9%, CN1CCN(CCCCOc2ccccc2-c2ccccc2)CC1 -23.6%, CCCCSc1nnc(-c2ccc(NC(=O)CC)cc2)n1C 1.71%, Cn1c(SCC(=O)Nc2ccc(Br)cc2F)nnc1-c1ccco1 -23.6%, CN1CCN(c2ccc(NC(=O)COc3ccc(Cl)cc3Cl)cc2)CC1 3.16%, COCc1ccc(C(=O)N2CCc3c([nH]c4ccccc34)C2c2ccccn2)s1 (configuration not stated) 4.79%, COc1ccc(-c2[nH]ncc2CN(C)Cc2cccnc2)c(F)c1 -5.34%, COc1ccccc1CCNC(=O)CSc1nnc2ccc(-c3cccnc3)nn12 23.9%, Oc1ccc(-c2nncn2-c2ccccc2)cc1 -13.7%, Cc1ccc(N2CCN(C3=NC(=O)/C(=C\c4cccs4)S3)CC2)cc1 -36.9%
